The text below walks through data of PubChem BioAssay (NCI).

“And” between values parts separate entries of the source, which are not always exact repeats. Equal values may be shown once. This is part of a sample that, as a whole, favours compounds with a hit. Of some 83,000 tested, about 20% had one in any assay.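 A percent growth of 40 corresponds to 60% growth inhibition; 0 means no net growth; -100 means all cells died. Active threshold: below 10.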 The source made the active and inactive calls.

The assay relates to MDA-MB-468 breast. The assay can be described thus: NCI-60 one-dose screen, 48 h (100 = growth as untreated, 0 = no growth, -100 = all killed). To be noted: 10 µM unless noted.
Consider `O=C1c2cccc3cccc(c23)C(=O)N1N1C(=O)c2cccc3c(N4CCNCC4)ccc(c23)C1=O`, for which the growth was 91% (inactive).

For `Fc1ccc(CNc2c3ccccc3nc3ccccc23)c(F)c1`, the growth is -4.03% (active).

Regarding `COc1ccc(C(=S)N2CCN(c3ccccc3Cl)CC2)cc1OC`, the growth is 92.1% (inactive).

In the case of `O=C(NC(CSSCC(NC(=O)OCc1ccccc1)C(=O)O)C(=O)O)OCc1ccccc1` (configuration not stated), the growth is 84.5% (inactive) and 102% (inactive).

As to `COc1ccc(NC(=O)CSc2nc3ccccc3c(=O)n2Cc2cc(OC)c(OC)c(OC)c2)cc1`, the growth is 104% (inactive).

With `COc1cc2c3c(cccc3c1)C(=O)N(CCN1CCCC1)C2=O`, the growth is -3.53% (active).

For the compound `Cn1cc(-c2nonc2-c2c[nH]c3ccccc23)c2cc(Br)ccc21`, the growth is 59.5% (inactive).

As to `Brc1ccc2[nH]cc(-c3nc(-c4c[nH]c5ccncc45)cs3)c2c1`, the growth is -71.4% (active).

Consider `COc1ccc(OCC(=O)Nc2ccc(-c3nc4ccccc4s3)cc2C)cc1`, for which the growth was 7.38% (active).

Consider `COc1ccc(-n2nc(C)c3c(Nc4ccc(NC(=O)Nc5c(Cl)cccc5Cl)cc4)ncnc32)cc1`, for which the growth is 27.9% (inactive).

`COc1cc(-c2nn(-c3ccc(NC(=O)c4cc(Cl)cc(Cl)c4)cc3)cc2-c2ccncc2)ccc1Cl`: the growth is 89.2% (inactive).

Consider `Cc1cccc2cc(/C=C/C(=O)/C=C/c3ccc(Cl)cc3)c(=O)[nH]c12`, for which the growth is 61.7% (inactive).

Consider `C[C@]12CC[C@@H]3c4ccc(O)cc4C[C@@H](O)[C@H]3[C@@H]1CC[C@@H]2O`, for which the growth is 98.1% (inactive).

On to `COc1ccc(-c2cc(-c3ccc(Cl)cc3)c(C#N)c(=O)n2CCCCC(=O)Nc2ccccc2N)cc1`, for which the growth was 47.9% (inactive).

`Cn1ccnc1C(=O)/C=C/c1ccc(C(=O)Nc2ccccc2F)cc1`: the growth was 22.3% (inactive).

Take `COc1ccc(C2CC(c3cc(OC)c(OC)c(OC)c3)=NN2C(C)=O)cc1OCC(=O)Nc1nc2ccc(C(F)(F)F)cc2s1` (configuration not stated): the growth is 84.1% (inactive).

For `N#Cc1nnn(-c2ccc(S(N)(=O)=O)cc2)c1NCC(=O)c1ccccc1`, the growth was 96.7% (inactive).

As for `COc1cccc2c1C(=O)c1c(O)c3c(c(O)c1C2=O)C[C@@](O)(C(=O)CO)C[C@@H]3OC1CC(OC(C)=O)C(OC(C)=O)C(C)O1` (some centres not stated), the growth was -25.8% (active).

For the compound `O=C(CCSc1nnc2n(Cc3ccccc3)c(=O)c3c4c(sc3n12)CCCC4)N1CCN(c2ccccc2)CC1`, the growth is 101% (inactive).

Regarding `C#CCOc1cccc(/C(N)=N/C(N)=N/c2nc3ccccc3s2)c1`, the growth is 76.4% (inactive).

Turning to `COc1ccc(/C=C(/C(=O)N2CCNCC2)c2cc(OC)c(OC)c(OC)c2)cc1O`, the growth was -4.45% (active).

For the compound `O=C(N=c1n(-c2ccccc2)nc2n1CCN2C1=NCCN1C(=O)c1ccc(Cl)cc1)c1ccc(Cl)cc1`, the growth is 73.6% (inactive).

In the case of `COc1ccc2c3c(c4ccccc4cc13)C(=O)N(CCN(C)CCN)C2=O`, the growth is -76.5% (active).

As to `C=C(C)[C@@H]1CC[C@]2(COCCCNCCC#N)CC[C@]3(C)[C@H](CC[C@@H]4[C@@]5(C)CC[C@H](OCCCNCCC#N)C(C)(C)[C@@H]5CC[C@]43C)[C@@H]12`, the growth is 8.32% (active).

On to `S=C(NCCNC(=S)[S][Sn]([c]1ccccc1)([c]1ccccc1)[c]1ccccc1)[S][Sn]([c]1ccccc1)([c]1ccccc1)[c]1ccccc1`, for which the growth was -97.9% (active).

With `c1ccc2c(-c3nc(N4CCOCC4)c4c5c(sc4n3)CCCCCC5)cccc2c1`, the growth is 95.1% (inactive).

As to `O=C1/C(=C/c2ccc(Cl)cc2)N=C(c2ccccc2)N1CCc1cccs1`, the growth is 72.4% (inactive).

On to `COC(=O)c1nc(=S)[nH]c(C(=O)OC)c1C(=O)c1ccccn1`, for which the growth is 19.3% (inactive).

Take `C=CCn1c(SCC(=O)c2ccccc2)nnc1-c1c[nH]c2ccccc12`: the growth is 87.7% (inactive).

Take `COc1cc(C2C=C(C)N=C3SC=C(C)N32)cc(OC)c1OC` (configuration not stated): the growth is -74.2% (active).

Regarding `O=C1CCCCC1(c1ccccc1)c1ccccc1`, the growth is 98.4% (inactive).

With `O=[n+]1ccn([O-])c2ccccc21`, the growth was 86.9% (inactive).

Take `CCCCCCCCCCCCN1CCCC(C)C1` (configuration not stated): the growth was 68.4% (inactive).

Regarding `COC(=O)c1c(C)nc(Nc2nc3ccccc3s2)nc1-c1ccc(Cl)cc1Cl`, the growth was 104% (inactive).

With `CCCCCCCCCCCCC1CCC/C=C\CCC(=O)O1` (configuration not stated), the growth was 100% (inactive).

On to `c1ccc2c(c1)CN(CCCN1CCOCC1)C2`, for which the growth is 89.7% (inactive).

As to `C=C(C)[C@@H]1CC[C@]2(C(=O)NS(=O)(=O)c3ccccc3)CC[C@]3(C)[C@H](CC[C@@H]4[C@@]5(C)CC[C@H](OC(=O)NS(=O)(=O)c6ccccc6)C(C)(C)[C@@H]5CC[C@]43C)[C@@H]12`, the growth is 25.8% (inactive).
